Assay outcomes (PubChem BioAssay)
TrxR1 substrate – is turned over as a substrate by rat TrxR1 | O89049 | purified TrxR1 substrate turnover, NADPH consumption readout | Potency, µM (highest dose often 114 µM), for the others: top-dose activity change, negative = substrate turnover | actives 0.01% (n = 390,000) | AID 588456; also: % is scaled to controls: 0 for no effect and ±100 for the full control effect; nearly all actives have a fitted effect of over 50% in size
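Rat TrxR1, dispensed at 90 nM, was prereduced with 400 uM NADPH (final) for 5 min at ~22 deg C, then incubated with compound 15 min before 400 uM selenite. A first-read NADPH fluorescence drop versus no-compound background flagged substrates.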
TrxR1 inh – rat TrxR1 inhibition | actives 1% (n = 390,000) | AID 588453 | recombinant rTrxR1, NADPH fluorescence consumption, selenite substrate | Potency, µM (titrated, usually from 114 µM), for inactives: top-dose activity change, negative = inhibition, hits mostly inhibitors; also: % is scaled to controls: 0 for no effect and ±100 for the full control effect; nearly all actives have a fitted effect of over 65% in size
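Rat TrxR1 (90 nM in the dispensed reagent) was pre-reduced with 400 uM NADPH for 5 min at room temperature, then incubated with compound for 15 min. After 400 uM selenite was added, NADPH fluorescence (Ex 340/Em 450 nm) was followed for 8 min.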
GRP78 ERSR act – induces the endoplasmic reticulum stress response in human glioma cells; Potency, µM, for the others: at the highest dose activation, actives largely listed as activators; U87-MG GRP78 promoter luciferase reporter, 16 h; AID 602332; actives 0.02% (n = 420,000); also: series mostly up to about 76 µM; % of control where 0% means no effect; nearly all actives have a fitted effect of over 35% in size
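Stably transfected U87-MG human glioma cells carrying a GRP78-based luminescent sensor were seeded at 1000 cells/well, pin-dosed with compounds and incubated 16 h. Luciferase reagent was then added, and end-point luminescence was read after 10 min at room temperature.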
mIDH1 inhibitor – blocks human mutant IDH1 R132H enzyme. O75874. IDH1-R132H enzyme, NADPH consumption, diaphorase/resazurin fluorescence. Potency, µM (titrated, usually from 76.6 µM), for the others: at the top dose activity change, negative = inhibition, most hits filed as inhibitors. actives 0.093% (n = 390,000); also: % is scaled to controls: 0 for no effect and ±100 for the full control effect; nearly all actives have a fitted effect of over 65% in size
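IDH1-R132H (0.5 ug/mL) preincubated 30 min with compound, then NADPH (0.016 mM) and alpha-KG (2 mM) added; 80 min at RT, pH 7.5. Remaining NADPH coupled via diaphorase/resazurin to fluorescence (540/590 nm); concentration-response curves normalized to no-enzyme control.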
Apoferritin bind – binds horse apoferritin like a general anesthetic; apoferritin/1-aminoanthracene competitive binding, fluorescence; Potency, µM (highest dose often 77.5 µM), without a hit: at the highest dose activity change, negative = displacement, actives largely listed as inhibitors; actives 0.074% (n = 350,000); also: % is scaled to controls: 0 for no effect and ±100 for the full control effect; nearly all actives have a fitted effect of over 20% in size
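Apoferritin-based anesthetic binding model; compound displacement of fluorescent 1-AMA measured as endpoint fluorescence after 10 minutes at room temperature, scaled to free-ligand and complex controls.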
ALOX12 inh – inhibitors of human 12S-lipoxygenase ALOX12; purified 12hLO, xylenol orange hydroperoxide absorbance; Potency, µM (top dose mostly 108 µM), without a hit: at the top dose activity change, negative = inhibition, hits mostly inhibitors; actives 1.1% (n = 580,000); AID 1671190; also: % is scaled to controls: 0 for no effect and ±100 for the full control effect
Target sequence (P18054 whole entry, looked up): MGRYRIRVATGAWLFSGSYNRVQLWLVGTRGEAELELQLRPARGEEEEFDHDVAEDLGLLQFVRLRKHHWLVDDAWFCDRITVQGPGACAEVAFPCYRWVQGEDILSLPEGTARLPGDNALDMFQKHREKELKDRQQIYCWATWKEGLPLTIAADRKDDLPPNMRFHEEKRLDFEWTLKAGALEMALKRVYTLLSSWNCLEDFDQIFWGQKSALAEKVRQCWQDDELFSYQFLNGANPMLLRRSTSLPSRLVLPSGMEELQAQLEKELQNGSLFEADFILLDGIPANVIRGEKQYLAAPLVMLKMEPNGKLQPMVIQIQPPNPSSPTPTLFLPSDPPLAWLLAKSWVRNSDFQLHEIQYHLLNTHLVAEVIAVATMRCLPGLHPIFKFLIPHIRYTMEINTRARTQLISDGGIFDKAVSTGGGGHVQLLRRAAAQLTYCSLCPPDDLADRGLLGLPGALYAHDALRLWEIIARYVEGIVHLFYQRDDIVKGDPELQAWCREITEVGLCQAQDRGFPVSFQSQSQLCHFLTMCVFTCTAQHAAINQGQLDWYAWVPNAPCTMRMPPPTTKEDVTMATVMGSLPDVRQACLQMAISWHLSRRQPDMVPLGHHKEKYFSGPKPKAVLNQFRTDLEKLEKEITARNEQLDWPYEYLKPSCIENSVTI
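Purified human 12hLO at 150 nM in 25 mM Hepes, 0.01% Triton X-100, pH 7.0, preincubated 15 min at room temperature with compound. Reaction started with 40 uM arachidonic acid, 30 min at room temperature. Hydroperoxide measured by Fe-xylenol orange, 573/405 nm absorbance ratio.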
Active calls of the source: *; i = inactive; ? = inconclusive; · = not tested or not shown; [ ] = another dose, or the depositor's remark. Compounds with a hit are over-represented: about 1.7% of the library has one in this group of screens. Calls follow the shape of the dose curve; as a rule, active = well fitted curve in the direction sought with a large enough effect; inconclusive = small, poorly fitted or top-dose-only effect, or another doubt; inactive = no such curve, though single readings can be large; an effect the other way counts as inactive or inconclusive. Potency is read from the fitted curve at half-maximal effect.

SMILES	TrxR1 substrate	TrxR1 inh	GRP78 ERSR act	mIDH1 inhibitor	Apoferritin bind	ALOX12 inh
CCOC(=O)c1ccc(NC(=O)CC2Sc3ncnn3C2=O)cc1 (centres undefined)	11%	1.8µM*	-3%	4%	-12%	-13%
CN(C)c1ccc(Cc2cc3c(O)ccc(O)c3cc(Cc3ccc(N(C)C)cc3)c2=O)cc1	-13%	11µM*	?	20%	·	?
COc1ccc(C(OCC(O)CNCCc2ccc(S(N)(=O)=O)cc2)c2ccc(OC)cc2)cc1 (centres undefined)	4%	9%	5%	5%	-10%	0%
Cc1nn(C)c(C)c1NC(=O)COc1ccc(Cl)cc1	16%	47%	-3%	0%	·	33%
O=C(/C=C/c1ccco1)N1CCN(S(=O)(=O)c2cccc([N+](=O)[O-])c2)CC1	-4%	-29%	-1%	-2%	·	?
COc1ccccc1CCN1CCCC(CN(C)C(=O)c2cc(C)n(C)c2C)C1 (centres undefined)	·	·	·	·	·	7%
COc1cc(C2c3c(-c4cc(C)ccc4O)n[nH]c3C(=O)N2Cc2cccnc2)cc(OC)c1OC (centres undefined)	2%	17%	0%	9%	-2%	13%
COC(=O)c1cccc(C(=O)N2CCC(Cc3nc(-c4ccc(OC)cc4)no3)CC2)c1	·	·	·	·	·	12%
COc1cc(/C=C/C(=O)OCC(=O)NCc2ccco2)ccc1O	-2%	50µM*	-1%	-3%	·	-28%
COc1ccc(C2C(C(C)=O)=C(O)C(=O)N2c2nc3ccccc3s2)cc1OC (centres undefined)	-14%	0%	-1%	-5%	-13%	45µM*
CCCN1C(=O)Cc2cc(C(=O)NCc3ccccc3F)ccc21	·	·	·	·	·	36%
Cc1cc(N2C(=O)C(O)=C(C(=O)c3ccco3)C2c2ccc([N+](=O)[O-])cc2)no1 (centres undefined)	-19%	-25%	-6%	8%	-23%	45µM*
COc1cccc(Nc2nc(-c3cccnc3)cs2)c1	-6%[11.4 µM]	8%	1%	3%	-14%	12%
Cc1ccc(SCC(=O)NC(C)(C#N)C2CC2)c(C)c1 (centres undefined)	·	·	·	·	·	35µM*
CC(C)Cc1ccc2cc(C(=O)O)[nH]c2c1	·	·	·	·	·	7%
Cc1noc(-c2ccc(OC3CN(C(=O)Cc4cccs4)C3)cc2)n1	·	·	·	·	·	7.1µM*
O=C(O)c1ccc2c(c1)CC(=O)N2Cc1ccc(F)cc1	·	·	·	·	·	11µM*
O=C(O)CCN1C(=O)/C(=C/c2ccc(-c3nc4ccccc4s3)o2)SC1=S	-24%	?	3%	2%	-5%	40µM*
C=C1CCN(C(CC(C)C)C(=O)OC)S(=O)(=O)c2ccccc21 (centres undefined)	-15%	-34%	-3%	20%	2%	0%
Cc1ccc(N2C(=O)[C@@H]3CSC(c4ccc(F)cc4)N3C2=O)cc1 (some centres undefined)	-2%	5%	-2%	6%	48%	-16%
COc1cc(C2c3c(-c4ccccc4O)n[nH]c3C(=O)N2Cc2ccncc2)ccc1O (centres undefined)	0%	19%	-3%	15%	1%	0%
CCOc1ccc(C(Nc2cccnc2)c2cc(Cl)c3cccnc3c2O)cc1 (centres undefined)	9%[11.4 µM]	2.8µM*	-7%	7%	-11%	10µM*
O=c1oc2ccc(Cl)cc2cc1-c1csc(Nc2c(F)cccc2F)n1	·	·	·	·	·	-27%
COc1ccccc1-c1cc(-c2ccc(=O)[nH]c2)c2cncn2c1	·	·	·	·	·	22µM*
CC(=O)N1CN(Cc2ccccn2)Cc2c1sc1c2CCCC1	-2%	50µM*	-1%	7%	-3%	-16%
SMILES	TrxR1 substrate	TrxR1 inh	GRP78 ERSR act	mIDH1 inhibitor	Apoferritin bind	ALOX12 inh
Cc1ccc(NC2=C(Cl)C(=O)OC2OC(=O)c2ccc(C)cc2)cc1 (centres undefined)	-2%[57.1 µM]	3%[57.1 µM]	-8%	8%	?	7.9µM*
CC(C)N1CCc2c(sc(NC(=O)CCS(=O)(=O)c3ccccc3)c2C#N)C1	-7%	10µM*	-6%	8%	8%	?
O=C(NCC(c1ccco1)N1CCc2ccccc2C1)c1ccc(Cl)cc1 (centres undefined)	0%	-3%	-3%	3%	·	14µM*
CCOC(=O)c1ccc(NC(=O)c2c(NCc3sccc3C)sc3c2CCCCC3)cc1	-10%[57.1 µM]	-33%[57.1 µM]	?	3%	-9%	11µM*
Cc1ccc(/C=C/C(=O)c2ccc(C)cc2)cc1	-1%[57.1 µM]	-5%[57.1 µM]	6%	8%	-11%	-6%
COc1ccc(C2Cn3cnc(-c4nc(-c5ccc(OC(C)C)cc5)no4)c3CO2)cc1 (centres undefined)	·	·	·	·	·	52%
CCOC(=O)c1ccc(NC(=O)/C=C/c2cccs2)cc1	79µM*	-35%	4%	0%	?	-4%
Cc1cccc(OCCc2noc(C3CCCN(Cc4ccccn4)C3)n2)c1 (centres undefined)	·	·	·	·	·	48%
Cc1ccc(C(=O)CSc2nc(C)cc(=O)[nH]2)cc1	0%	3%	3%	6%	-17%	?
CC(/C=C/c1ccco1)=N\NC(=O)c1cc(C)[nH]n1	-4%	16µM*	4%	-4%	-9%	7%
COc1ccc(N(C)S(=O)(=O)c2cccc(C(=O)Nc3ccc4oc(C)nc4c3)c2)cc1	·	·	·	·	·	-4%
O=C(NC(=S)Nc1ccc(Oc2ccc(Cl)cc2)cc1)c1ccccc1	-12%	-33%	-1%	7%	?	8.9µM*
Cc1cc(C(=O)CCl)c(C)n1CCc1ccc(F)cc1	-12%[57.1 µM]	?	-17%	1%	-20%	?
CCCCC1=CC2=CC(=O)C(C)(OC(=O)CC)C(=O)C2=CN1CCOC (centres undefined)	0%	17%	-2%	23%	4%	·
Cc1cc(NS(=O)(=O)c2ccc(NC(NC(=O)C(C(F)(F)F)C(F)(F)F)(C(F)(F)F)C(F)(F)F)cc2)no1	4%[57.1 µM]	10µM*	-5%	-4%	-8%	·
CCCC(=O)Oc1c(Sc2ccc(Cl)cc2)c(C)nn1-c1ccccc1	-3%	50%	-4%	10%	-5%	45µM*
Cc1ccc(NC(=S)NNc2ccc(C(=O)O)cc2[N+](=O)[O-])cc1C	11%[57.1 µM]	-5%[57.1 µM]	-5%	16%	·	1.4µM*
COc1ccc(C(=O)/C(=C/O)N=Nc2ccc(F)cc2)cc1	-2%	-10%	-2%	5%	?	11µM*
O=C(c1ccc(S(=O)(=O)N2CCCC2)cc1)N1CCCCC1	12%	26%	-4%	0%	·	-1%
Cc1ccc(-c2cc(C(=O)Nc3ccc(F)cc3)c3ccccc3n2)o1	·	·	·	·	·	3.2µM*
CC(=O)Nc1ccc(S(=O)(=O)NCCc2csc(C)n2)cc1	-8%	11%	-4%	0%	1%	-3%
Nc1nc2ccccc2n1CCOc1ccc(Br)cc1	4%	12%	-6%	5%	-7%	6%
Fc1ccc(CN2CCCCCC2)c(F)c1	6%[57.1 µM]	-2%	-5%	-1%	-3%	?
